From PubChem BioAssay (NCI)
Values joined by “and” are separate entries in the source; they are usually repeats but may differ in a detail not shown here. Equal entries are not always repeated. Compounds without any hit were thinned out: in the full panel of roughly 83,000, 20% have a hit.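 Growth was measured after 48 h exposure to one concentration of compound in 96-well plates. Values under 10 count as active.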 Active and inactive are the calls of the source.

tested on: HL-60(TB) leukemia; test: NCI-60 one-dose screen, 48 h (100 = growth as untreated, 0 = no growth, -100 = all killed); settings: 10 µM unless noted

| Structure (SMILES) | growth |
| --- | --- |
| Oc1ccc(Cn2cc3c(c2-c2ccccc2)CCc2cnoc2-3)cc1 | 93.8% (inactive) |
| Nc1ccccc1NC(=O)c1ccc(CCCC(=O)Nc2ccc(C3CC3N)cc2)cc1 (stereo not given) | 24.6% (inactive) |
| O=C1Nc2ccc(Br)cc2/C1=N/c1nc(-c2ccccc2)cs1 | 73.1% (inactive) |
| CC#CC#Cc1cccc(=O)o1 | 18.1% (inactive) |
| FC(F)(F)c1cccc(Nc2nc3ccccc3nc2Nc2cccc(C(F)(F)F)c2)c1 | -48.9% (active) |
| Nc1nc2c3ccncc3cc(-c3cccc(Cl)c3)c2c2cnccc12 | 6.71% (active) |
| N#CC1=C(c2ccc(Br)cc2)NC(SCC(=O)c2ccc(Br)cc2)NC1=O (stereo not given) | 96% (inactive) |
| Cc1ccccc1C1=N[C@@H](Cc2ccccc2)C(=O)c2c(nc3ccccn23)N1 | 125% (inactive) |
| CCN(CC)CCn1nc2c3c(cccc3c1=O)-c1ccccc1-2 | 16.9% (inactive) |
| N#Cc1nnn(-c2ccc(S(N)(=O)=O)cc2)c1NCC(=O)c1ccccc1 | 88.4% (inactive) |
| COc1ccc(-c2nn(Cc3ccccc3)c3c2-c2oncc2CC3)cc1OC | 87.7% (inactive) |
| CCCc1ccnc(NS(=O)(=O)c2ccc(N)cc2)n1 | 24.7% (inactive) |
| O=[N+]([O-])c1ccccc1N(S(=O)(=O)c1ccccc1)S(=O)(=O)c1ccccc1 | 5.52% (active) and 108% (inactive) |
| COc1cc2c(c(OC)c1OC)-c1ccc(OC)c(=O)cc1[C@@H](NC(C)=O)CC2 | -36% (active) and -38.2% (active) |
| O=C(Nc1cccc(-n2ccc3c(NC(=O)c4ccccc4)nccc32)c1)c1ccc(N2CCOCC2)c(C(F)(F)F)c1 | -7.22% (active) |
| Cc1ccc(-c2nc(N3CCNCC3)c3oc(-c4ccccc4)nc3n2)cc1 | -66.6% (active) |
| OB1OCc2cc(/C=C/c3cccc(C(F)(F)F)c3)ccc21 | -6.49% (active) |
| Oc1ccc(Cc2ccccc2Cl)c(O)c1 | 97.4% (inactive) |
| CCCCCCN1C(=O)CN=C1Nc1ccc2cc3ccc(NC4=NCC(=O)N4CCCCCC)cc3nc2c1 | 50.1% (inactive) |
| COc1ccc(C(=O)NC(=O)Nc2cc3c(cc2F)/C(=C/c2[nH]c(C)c(CCC(=O)O)c2C)C(=O)N3)c(F)c1 | 20.9% (inactive) |

| Structure (SMILES) | growth |
| --- | --- |
| C/C(=N\NC(=O)c1ccccc1O)c1cccc(/C(C)=N/NC(=O)c2ccccc2O)n1 | 6.42% (active) |
| CNCCNc1nc2ccccc2c2c(=O)c3cc(F)ccc3oc12 | 95.4% (inactive) |
| CN(C)c1ccc(/C=N/n2c(-c3cc(F)c(Cl)cc3Cl)nn(CN3CCOCC3)c2=S)cc1 | 101% (inactive) |
| O=C(Nc1ccc(Cl)cc1)Nc1ccccc1CNc1nc(Nc2ccc(OCCN3CCCC3)cc2)ncc1Cl | -45.1% (active) |
| COc1cc(C(=O)N2CCN(c3ccccc3)CC2)c2ccccc2n1 | -1.74% (active) |
| Cc1c(C(=O)NCCCc2ccccc2)sc2ncc(-c3ccc(Br)cc3)n12 | 90.1% (inactive) |
| Cc1ccccc1NC(=O)N/C(N)=N/c1nc(C)c(C)s1 | -2.57% (active) |
| COC(=O)CCCNC(=O)C(=O)c1c(O)c(O)c(C(C)C)c2cc(C)c(-c3c(C)cc4c(C(C)C)c(O)c(O)c(C(=O)C(=O)NCCCC(=O)OC)c4c3O)c(O)c12 | 11.3% (inactive) |
| CCN(CC)CCCC(C)Nc1nc(-c2ccc(OC)cc2)nc2cc(Cl)ccc12 (stereo not given) | 51.8% (inactive) |
| CCn1c(SCC(=O)c2ccc(Br)cc2)nnc1-c1ccncc1 | 103% (inactive) |
| Cc1cc(NC(=O)CSCC(=O)O)no1 | 88.9% (inactive) |
| Cc1ccc(-c2cn(C/C=C3\C=CN(S(=O)(=O)c4ccccc4)CC3)nn2)cc1 | 105% (inactive) |
| N=C(N)c1ccc(-c2ccc(-c3cc(F)cc(F)c3)o2)nc1 | 97.7% (inactive) |
| NC(=S)Cc1ccccc1 | 99.1% (inactive) |
| C=C(C)[C@@H]1CC[C@]2(CO)CC[C@]3(C)[C@H](CC[C@@H]4[C@@]5(C)C=C(C#N)C(=O)C(C)(C)[C@@H]5CC[C@]43C)[C@@H]12 | -26.1% (active) |
| CCOC(=O)C1=NN(c2ccccc2)C(=O)/C1=C\N1C(=O)CC(=O)NC1=S | 101% (inactive) |
| Cc1ccc(C)c2c1sc1nc3nc4sc5ccccc5n4c(=N)c3c(=O)n12 | 89% (inactive) |
| COc1ccc(-c2cc(C(=O)N=Nc3c(O)[nH]c4ccccc34)no2)cc1 | 91.8% (inactive) |
| CC(C)Oc1ccc2cc(-c3nn(CC4CCNCC4)c4ncnc(N)c34)ccc2c1 | 63.8% (inactive) and -56.6% (active) |
| CNC(=O)c1cc(Oc2ccc(NC(=O)Nc3ccc(Cl)c(OC(C)C)c3)c(F)c2)ccn1 | 59.6% (inactive) |
